PubChem BioAssay (NCATS)
A number with no mark means an inactive call. Results filed as inconclusive are left out. Entries that show only a call come without a potency. Active and inactive are the calls of the source. Unless noted, calls follow the shape of the dose curve; as a rule, active = well fitted curve in the direction sought with a large enough effect; inconclusive = small, poorly fitted or top-dose-only effect, or another doubt; inactive = no such curve, though single readings can be large; an effect the other way counts as inactive or inconclusive.

What was measured:
[1] = molecular target: Lysosomal acid glucosylceramidase (Homo sapiens) (UniProt P04062); assay: Glucocerebrosidase-p2 (AID 348; in the data active = potency below about 10 µM; also: potency is read from the fitted curve at half-maximal effect); conditions: purified GBA, blue fluorogenic substrate, 40 min
Summary of the method: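 Compounds titrated from 0.6 nM upwards against 0.2 nM enzyme in pH 5.9 citric acid/KH2PO4, taurocholate, tween-20; blue fluorogenic substrate 80 uM, 40 min room temperature, stopped and read Ex 365/Em 440 for AC50.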

[2] = AP1 Signaling Pathway (AID 357; active = well fitted curve in either direction with a large enough effect, not every such curve was filed as active;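 also: ME-180 reporter cells stimulated with EGF at its EC50 level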); conditions: ME-180 AP-1-bla reporter, EGF-induced, beta-lactamase ratio, 5 h; at 7.69 µM (top of the series) unless noted
Summary of the method: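 Titration-series screen for positive or negative modulators of EC50 EGF-induced signaling in ME-180 cells carrying an AP-1-driven beta-lactamase reporter. After 5 hours at 37 degrees Celsius, CCF4 460nm/530nm emission ratio gave %Activity; AC50 values derived.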

[3] = molecular target: Cytochrome P450 1A2 (Homo sapiens) (UniProt P05177); assay: p450-cyp1a2 (AID 410; calls by dose curve; also: potency is read from the fitted curve at half-maximal effect); conditions: recombinant CYP1A2, luciferin-ME demethylation, luminescence; series mostly up to 57 µM
Summary of the method: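 Luminescent readout of luciferin formed from Luciferin-ME by human CYP1A2; data normalized against complete inhibition by 57 uM furafylline. Enzyme 20nM, substrate 100uM at Km, 100mM KPO4 buffer, 60 min reaction at room temperature.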

[4] = NFAT Signaling Pathway (AID 444; active = well fitted curve in either direction with a large enough effect, not every such curve was filed as active;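 also: carbachol stimulus at about its EC50 of 1 µM final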); conditions: Jurkat NFAT-bla M1, carbachol, beta-lactamase ratio, 5 h; at 7.69 µM (top of the series) unless noted
Summary of the method: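 Read-out: CCF4 FRET ratio (460 nm/530 nm) after 1 h RT dye loading, used for %activity and AC50 from titration series. Cells: Jurkat NFAT-β-lactamase/M1 line, treated with compound plus 1 uM carbachol for 5 h, 37 °C.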

[5] = Stat Signaling Pathway (AID 446; active = well fitted curve in either direction with a large enough effect, not every such curve was filed as active;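 also: ME-180 cervical cancer cells given 40 pM IL-6 alongside compound; SIE-controlled beta-lactamase reporter measured as 460/530 nm FRET emission ratio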); conditions: ME-180 SIE beta-lactamase reporter, IL-6 stimulated, 5 h; at 7.69 µM (top of the series) unless noted
Summary of the method: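 Screening format detects activators and inhibitors alike: ME-180 SIE-bla cells stimulated at 40 pM IL-6 for 5 hrs with compound, then dual-emission beta-lactamase read at 405 nm excitation.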

[6] = molecular target: Glucocorticoid receptor (Homo sapiens) (UniProt P04150); assay: GR-EFC Redistribution (AID 451; calls by dose curve; also: potency is read from the fitted curve at half-maximal effect); conditions: CHO-K1 GR-EFC translocation, beta-gal luminescence, 2 h
Summary of the method: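 Translocation of GR-ED fusion to nuclear EA restores b-gal, read by luminescence after 1 h room-temperature detection. Engineered CHO-K1 biosensor cells, 1,000/well, exposed 2 h at 37 C to titrations up to 46 uM final.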

[7] = molecular target: Mitogen-activated protein kinase 10 (Mus musculus) (UniProt Q61831); assay: JNK3 AlphaScreen Assay (AID 530; active = well fitted curve in either direction with a large enough effect, not every such curve was filed as active;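 also: kinase came from lysate of stimulated human HepG2 cells; signal reports phosphorylation of biotinylated GST-cJun 1-79 at Ser73 with 10 µM ATP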); conditions: JNK3 lysate, c-Jun phosphorylation; series mostly up to 57.1 µM
Summary of the method: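 Compound titrations were preincubated 15 minutes at room temperature with substrate, antibody and pre-activated JNK3-containing HepG2 lysate. Reactions were started with 10 uM ATP and stopped with EDTA-containing bead buffer for AlphaScreen detection.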

[8] = molecular target: 3',5'-cyclic-AMP phosphodiesterase 4B (Homo sapiens) (UniProt Q07343); assay: qHTS Assay for Inhibitors of PDE-IV (AID 607; active = well fitted activation curve with a large enough effect in the main read-out, with a control signal flat, not every such curve was filed as active); conditions: HEK293 ACTOne CNG channel cells, membrane potential fluorescence; series mostly up to 22.9 µM
Summary of the method: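 The readout is membrane depolarisation from a cAMP-sensing CNG channel, detected with a potential dye at ex 535/em 590. Cells were HEK293-derived (endogenous PDE-IV) at 1000 cells/well, titrated up to 22.9 uM final.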

[9] = molecular target: Cytochrome P450 3A4 (Homo sapiens) (UniProt P08684); assay: qHTS Assay for Activators of Cytochrome P450 3A4 (AID 885); conditions: recombinant CYP3A4, Luciferin-PPXE luminescence, 60 min; series mostly up to 57.1 µM; also: nearly all actives have a fitted effect of over 65% in size
Summary of the method: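 Steps: enzyme/substrate mix dispensed; compound added, 10 min RT; NADPH regeneration solution added, 60 min RT; luciferin detection buffer stops reaction; 20 min later luminescence measured.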

[10] = molecular target: Dual specificity protein kinase CLK4 (Homo sapiens) (UniProt Q9HAZ1); assay: qHTS Assay for Inhibitors of CDC-like Kinase 4 (Kinase-Glo Assay) (AID 1770); conditions: recombinant Clk4, Kinase-Glo ATP depletion luminescence; series mostly up to 66.7 µM; also: nearly all actives have a fitted effect of over 65% in size
Summary of the method: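 Recombinant human Clk4 (25 nM) phosphorylated RS repeat peptide (100 uM) with 1 uM ATP in Tris pH 7.5/MgCl2/EGTA/DTT/Triton buffer for 4.5 h at room temperature. Residual ATP was quantified by Kinase-Glo luciferase luminescence.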

[11] = molecular target: Dual specificity protein kinase CLK4 (Homo sapiens) (UniProt Q9HAZ1); assay: qHTS Assay for Inhibitors of CDC-like Kinase 4 (ADP-Glo Assay) (AID 1771); conditions: recombinant CLK4, ADP-Glo luminescence; series mostly up to 80 µM; also: nearly all actives have a fitted effect of over 70% in size
Summary of the method: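 Luminescence from ADP-Glo reports ADP produced by 25 nM Clk4 acting on 100 uM RS repeat peptide with 1 uM ATP over 1 hr at room temperature; residual ATP is depleted before ADP is converted to ATP for detection.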

[12] = molecular target: Dual specificity protein kinase CLK4 (Homo sapiens) (UniProt Q9HAZ1); assay: qHTS Assay for Inhibitors of CDC-like Kinase 4 (ADP-FP Assay) (AID 1795); conditions: Transcreener ADP fluorescence polarization; series mostly up to 50 µM; also: nearly all actives have a fitted effect of over 60% in size
Summary of the method: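 Recombinant human Clk4 (6.25 nM) phosphorylated RS repeat peptide (100 uM) with 1 uM ATP in Tris pH 7.5/MgCl2/EGTA/DTT/Triton buffer for one hour. ADP was quantified by Transcreener competitive fluorescence polarization against an ADP calibration curve.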

[13] = molecular target: Ubiquitin carboxyl-terminal hydrolase 1 (Homo sapiens) (UniProt O94782); assay: Inhibitors of USP1/UAF1: Pilot qHTS (AID 504865); conditions: purified USP1/UAF1, Ub-rhodamine cleavage fluorescence; series mostly up to 54.9 µM; also: nearly all actives have a fitted effect of over 35% in size; also: potency is read from the fitted curve at half-maximal effect;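 as to activity change, negative = inhibition: rhodamine fluorescence freed from ubiquitin-rhodamine substrate followed over time; top concentration of the series differs between compounds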
Summary of the method: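 USP1/UAF1 complex (1nM) preincubated with compound 15 min at room temperature, then Ub-Rho substrate (150nM final) added. Fluorescence read kinetically at 480/540 nm, 6 reads every 60 seconds. Buffer: 50mM HEPES pH 7.8, 0.5mM EDTA, 0.1 mg/ml BSA, 1mM TCEP, 0.01% Tween-20.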

[14] = Primary qHTS for small molecule stabilizers of the endoplasmic reticulum resident proteome: Secreted ER Calcium Modulated Protein (SERCaMP) assay (AID 1508630); conditions: SH-SY5Y GLuc-SERCaMP (Gaussia luciferase released on ER calcium loss) secretion, thapsigargin, luminescence; series mostly up to 38.4 µM
Summary of the method: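 GLuc-SERCaMP-expressing SH-SY5Y cells, pretreated 16 h with compound, are challenged with thapsigargin to empty ER calcium stores; after 4 h, coelenterazine is added directly to the medium and luminescence is imaged.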

[15] = molecular target: Glucocorticoid receptor (Homo sapiens) (UniProt P04150); assay: GR-GFP Redistribution (AID 450;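 active = compounds whose dose series gives a full or clear partial fitted curve of increased nuclear translocation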; also: potency is read from the fitted curve at half-maximal effect); conditions: U2OS GR-GFP nuclear translocation, laser cytometry, 2 h
[16] = molecular target: Cytochrome P450 3A4 (Homo sapiens) (UniProt P08684); assay: qHTS Assay for Inhibitors and Substrates of Cytochrome P450 3A4 (AID 884); conditions: recombinant CYP3A4, Luciferin-PPXE luminescence; series mostly up to 57.1 µM; also: nearly all actives have a fitted effect of over 50% in size; also: potency is read from the fitted curve at half-maximal effect
Summary of the method: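 20 nM human CYP3A4 with 25 uM Luciferin-PPXE (at KM) in 200 mM KPO4, preincubated 10 min with compound; NADPH regeneration started a 60 min RT reaction. Luciferin detected by luminescence, normalized to 57 uM ketoconazole as full inhibition.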

[17] = qHTS Assay for Identification of Small Molecule Agonists for Hypoxia Response Element Signaling Pathway (AID 914; active = well fitted activation curve with a large enough effect in the signal ratio, with a control signal flat, not every such curve was filed as active; the % refers to the signal ratio; also: potency is read from the fitted curve at half-maximal effect); conditions: ME-180 (cervical carcinoma) HRE-bla reporter, beta-lactamase ratio, CoCl2, 17 h; activation: stronger effect = higher value
Summary of the method: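 Reporter activity (beta-lactamase, CCF4 460nm/530nm ratio) in HRE-bla ME-180 cells is recorded after 17 h compound exposure with EC50 CoCl2 at 37 degrees Celsius. AC50 values come from titration data.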

[18] = molecular target: Cytochrome P450 2C19 (Homo sapiens) (UniProt P33261); assay: qHTS Assay for Inhibitors and Substrates of Cytochrome P450 2C19 (AID 899); conditions: recombinant CYP2C19, luciferin-H EGE luminescence; series mostly up to 57.1 µM; also: potency is read from the fitted curve at half-maximal effect; nearly all actives have a fitted effect of over 60% in size
Summary of the method: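 Luminescence readout of luciferin formed from 10uM Luciferin-H EGE (KM level) by 5 nM CYP2C19 in 50mM KPO4. 60 min NADPH-driven reaction at 37C after 10 min compound preincubation; data scaled to 57uM ketoconazole inhibition.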

Chain of Cytochrome P450 3A4 (Homo sapiens) (P08684 whole entry, looked up): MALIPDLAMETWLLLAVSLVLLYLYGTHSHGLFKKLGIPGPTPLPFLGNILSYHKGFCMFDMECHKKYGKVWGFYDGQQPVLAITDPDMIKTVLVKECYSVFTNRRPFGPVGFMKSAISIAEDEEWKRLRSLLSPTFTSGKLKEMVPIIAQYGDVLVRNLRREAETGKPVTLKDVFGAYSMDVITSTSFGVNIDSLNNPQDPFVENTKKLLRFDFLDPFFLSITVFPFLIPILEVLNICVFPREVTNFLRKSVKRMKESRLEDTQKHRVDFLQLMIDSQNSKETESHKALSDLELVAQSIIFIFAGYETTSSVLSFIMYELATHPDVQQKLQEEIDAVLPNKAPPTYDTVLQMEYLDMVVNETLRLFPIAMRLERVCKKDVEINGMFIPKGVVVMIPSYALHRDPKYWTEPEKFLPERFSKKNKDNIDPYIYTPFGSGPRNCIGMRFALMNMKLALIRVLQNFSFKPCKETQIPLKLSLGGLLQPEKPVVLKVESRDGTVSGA
Chain of Cytochrome P450 1A2 (Homo sapiens) (P05177 whole entry, looked up): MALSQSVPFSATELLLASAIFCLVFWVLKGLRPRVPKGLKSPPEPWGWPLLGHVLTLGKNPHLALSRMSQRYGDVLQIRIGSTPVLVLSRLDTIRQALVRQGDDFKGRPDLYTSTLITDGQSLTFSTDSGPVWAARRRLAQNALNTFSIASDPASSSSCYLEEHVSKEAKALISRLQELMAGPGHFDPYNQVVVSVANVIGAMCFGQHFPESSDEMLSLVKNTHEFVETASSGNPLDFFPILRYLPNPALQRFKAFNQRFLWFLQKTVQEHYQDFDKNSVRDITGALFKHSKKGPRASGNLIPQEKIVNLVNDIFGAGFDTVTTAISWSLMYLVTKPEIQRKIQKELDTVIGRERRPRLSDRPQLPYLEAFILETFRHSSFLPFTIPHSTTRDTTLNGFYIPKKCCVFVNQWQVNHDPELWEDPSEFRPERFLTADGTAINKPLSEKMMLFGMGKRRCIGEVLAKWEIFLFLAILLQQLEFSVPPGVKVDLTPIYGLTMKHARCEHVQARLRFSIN
Chain of Glucocorticoid receptor (Homo sapiens) (P04150 whole entry, looked up, the tested form may be a part): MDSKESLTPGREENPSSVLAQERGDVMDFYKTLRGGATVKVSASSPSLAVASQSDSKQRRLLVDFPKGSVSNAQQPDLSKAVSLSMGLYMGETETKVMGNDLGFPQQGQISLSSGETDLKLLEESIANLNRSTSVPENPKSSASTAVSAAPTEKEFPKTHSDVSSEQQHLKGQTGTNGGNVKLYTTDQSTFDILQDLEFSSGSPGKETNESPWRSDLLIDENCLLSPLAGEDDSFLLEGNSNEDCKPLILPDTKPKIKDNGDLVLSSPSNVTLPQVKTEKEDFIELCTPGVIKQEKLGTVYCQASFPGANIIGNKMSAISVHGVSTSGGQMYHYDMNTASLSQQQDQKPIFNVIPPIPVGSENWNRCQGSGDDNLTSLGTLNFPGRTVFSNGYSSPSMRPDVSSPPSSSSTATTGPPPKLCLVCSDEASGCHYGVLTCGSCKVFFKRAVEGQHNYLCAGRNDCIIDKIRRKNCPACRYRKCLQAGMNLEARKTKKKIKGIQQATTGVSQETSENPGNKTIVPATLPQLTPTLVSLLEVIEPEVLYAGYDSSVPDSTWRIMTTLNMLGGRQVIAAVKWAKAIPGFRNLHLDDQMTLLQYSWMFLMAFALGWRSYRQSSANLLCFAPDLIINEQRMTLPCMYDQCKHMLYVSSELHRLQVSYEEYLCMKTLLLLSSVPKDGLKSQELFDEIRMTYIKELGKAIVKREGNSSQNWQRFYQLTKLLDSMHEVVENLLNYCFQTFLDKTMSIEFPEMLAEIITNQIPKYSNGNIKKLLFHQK
Chain of Ubiquitin carboxyl-terminal hydrolase 1 (Homo sapiens) (O94782 whole entry, looked up): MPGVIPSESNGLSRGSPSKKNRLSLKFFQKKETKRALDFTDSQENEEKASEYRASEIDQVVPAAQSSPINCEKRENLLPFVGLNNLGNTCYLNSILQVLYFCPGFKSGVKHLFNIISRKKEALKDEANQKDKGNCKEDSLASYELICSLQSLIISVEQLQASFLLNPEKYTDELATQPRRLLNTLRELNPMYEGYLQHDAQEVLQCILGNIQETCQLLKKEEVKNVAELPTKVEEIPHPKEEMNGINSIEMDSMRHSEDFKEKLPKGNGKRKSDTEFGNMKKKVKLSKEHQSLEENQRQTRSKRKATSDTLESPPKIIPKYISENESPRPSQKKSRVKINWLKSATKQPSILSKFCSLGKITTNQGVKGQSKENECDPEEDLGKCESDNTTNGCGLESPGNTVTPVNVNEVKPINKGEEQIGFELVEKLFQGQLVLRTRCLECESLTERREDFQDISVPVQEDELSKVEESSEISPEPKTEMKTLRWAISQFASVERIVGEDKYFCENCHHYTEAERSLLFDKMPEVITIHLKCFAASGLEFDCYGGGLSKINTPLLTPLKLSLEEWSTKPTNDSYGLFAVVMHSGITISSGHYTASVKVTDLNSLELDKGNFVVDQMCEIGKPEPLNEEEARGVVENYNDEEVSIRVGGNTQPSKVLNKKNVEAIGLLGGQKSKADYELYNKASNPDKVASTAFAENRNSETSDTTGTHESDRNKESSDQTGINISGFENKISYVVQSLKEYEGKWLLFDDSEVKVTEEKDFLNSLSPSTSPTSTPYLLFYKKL
Chain of Lysosomal acid glucosylceramidase (Homo sapiens) (P04062 whole entry, looked up): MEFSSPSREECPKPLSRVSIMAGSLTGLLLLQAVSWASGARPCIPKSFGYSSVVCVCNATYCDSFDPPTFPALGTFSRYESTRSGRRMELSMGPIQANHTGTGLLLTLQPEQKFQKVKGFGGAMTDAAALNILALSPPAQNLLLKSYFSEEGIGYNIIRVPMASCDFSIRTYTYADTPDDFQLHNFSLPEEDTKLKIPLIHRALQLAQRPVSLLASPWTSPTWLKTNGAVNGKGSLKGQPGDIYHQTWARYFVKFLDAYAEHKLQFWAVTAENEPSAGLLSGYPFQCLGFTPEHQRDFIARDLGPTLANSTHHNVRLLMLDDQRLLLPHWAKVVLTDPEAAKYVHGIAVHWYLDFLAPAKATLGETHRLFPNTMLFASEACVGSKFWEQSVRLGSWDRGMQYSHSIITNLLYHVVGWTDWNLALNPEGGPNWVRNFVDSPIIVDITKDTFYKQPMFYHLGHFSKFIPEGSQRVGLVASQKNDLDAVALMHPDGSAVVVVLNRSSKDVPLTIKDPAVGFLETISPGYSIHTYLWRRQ
Chain of 3',5'-cyclic-AMP phosphodiesterase 4B (Homo sapiens) (Q07343 whole entry, looked up): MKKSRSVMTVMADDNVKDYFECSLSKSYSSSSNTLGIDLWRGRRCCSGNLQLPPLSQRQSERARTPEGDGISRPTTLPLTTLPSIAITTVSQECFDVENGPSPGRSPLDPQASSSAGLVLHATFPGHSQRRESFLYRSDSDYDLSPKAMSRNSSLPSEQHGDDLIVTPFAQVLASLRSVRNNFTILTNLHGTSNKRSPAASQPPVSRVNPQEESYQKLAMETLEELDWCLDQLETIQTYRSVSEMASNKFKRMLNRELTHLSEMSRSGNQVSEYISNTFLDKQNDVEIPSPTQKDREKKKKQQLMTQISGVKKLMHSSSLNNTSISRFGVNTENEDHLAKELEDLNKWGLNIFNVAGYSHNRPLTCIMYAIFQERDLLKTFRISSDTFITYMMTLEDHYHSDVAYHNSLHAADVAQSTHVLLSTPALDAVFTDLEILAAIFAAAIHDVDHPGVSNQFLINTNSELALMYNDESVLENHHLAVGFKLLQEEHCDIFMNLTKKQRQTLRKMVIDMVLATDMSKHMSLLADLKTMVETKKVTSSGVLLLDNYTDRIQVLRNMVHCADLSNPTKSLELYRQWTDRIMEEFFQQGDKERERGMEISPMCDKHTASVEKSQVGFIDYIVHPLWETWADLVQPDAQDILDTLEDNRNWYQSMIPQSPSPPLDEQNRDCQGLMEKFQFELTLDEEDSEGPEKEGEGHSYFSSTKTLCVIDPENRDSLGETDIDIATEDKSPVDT
Chain of Dual specificity protein kinase CLK4 (Homo sapiens) (Q9HAZ1 whole entry, looked up): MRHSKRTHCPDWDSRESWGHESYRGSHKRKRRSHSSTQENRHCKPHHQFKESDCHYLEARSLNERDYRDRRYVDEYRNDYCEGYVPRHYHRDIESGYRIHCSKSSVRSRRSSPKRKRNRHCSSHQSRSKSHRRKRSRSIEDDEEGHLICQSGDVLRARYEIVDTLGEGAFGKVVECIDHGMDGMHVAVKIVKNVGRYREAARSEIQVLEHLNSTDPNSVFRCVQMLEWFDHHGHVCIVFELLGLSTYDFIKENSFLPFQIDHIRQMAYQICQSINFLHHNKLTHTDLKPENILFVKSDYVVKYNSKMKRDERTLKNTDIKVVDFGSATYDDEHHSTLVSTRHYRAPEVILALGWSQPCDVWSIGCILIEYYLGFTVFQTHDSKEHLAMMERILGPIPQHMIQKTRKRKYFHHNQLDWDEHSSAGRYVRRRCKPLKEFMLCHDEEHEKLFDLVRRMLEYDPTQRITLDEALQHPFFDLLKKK
Chain of Cytochrome P450 2C19 (Homo sapiens) (P33261 whole entry, looked up): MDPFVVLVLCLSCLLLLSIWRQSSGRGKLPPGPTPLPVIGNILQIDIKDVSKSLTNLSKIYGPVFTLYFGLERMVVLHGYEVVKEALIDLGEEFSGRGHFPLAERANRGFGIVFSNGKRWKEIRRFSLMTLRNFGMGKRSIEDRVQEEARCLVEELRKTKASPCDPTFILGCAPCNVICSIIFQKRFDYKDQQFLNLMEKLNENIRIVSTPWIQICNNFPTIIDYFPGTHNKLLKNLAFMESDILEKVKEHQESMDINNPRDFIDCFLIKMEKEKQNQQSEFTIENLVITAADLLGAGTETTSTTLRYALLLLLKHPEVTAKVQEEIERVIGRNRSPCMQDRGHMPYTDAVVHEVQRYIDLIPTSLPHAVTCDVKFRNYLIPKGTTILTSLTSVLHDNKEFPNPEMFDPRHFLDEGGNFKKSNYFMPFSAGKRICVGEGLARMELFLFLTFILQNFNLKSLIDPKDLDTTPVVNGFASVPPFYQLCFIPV

Row | Structure (SMILES) | Potency [1] [µM] | activity change, negative = inhibition [2] | Potency [3] | activity change, negative = inhibition [4] | activity, negative = inhibition [5] [%] | Potency [6] [µM] | Potency [7] | Potency [8] | Potency [9] | Potency [10] | Potency [11] | Potency [12] | Potency [13] | outcome [14] | Potency [15] [µM] | Potency [16] | Potency [17] | Potency [18]
1 | COc1ccccc1CNc1ccnc(-c2ccc(C(=O)N(C)C)cc2)n1 | > 11.4 | -10.9% | 12.6 µM (active) | 4.15% | -1.46 | > 46 | inactive | inactive | inactive | inactive | inactive | inactive | inactive | inactive | – | – | – | –
2 | COc1ccccc1CNc1cc(-c2ccccc2C)ncn1 | > 11.4 | -17.3% | 5.01 µM (active) | -18.6% | 14.3 | > 46 | inactive | – | inactive | inactive | inactive | inactive | – | inactive | > 46 | – | – | –
3 | CN(C)c1ncc2nc(-c3ccc(Cl)cc3)c(=O)n(Cc3ccc(F)cc3)c2n1 | > 11.4 | 115% [activator] (active) | 5.01 µM (active) | 137% [activator] (active) | – | > 46 | inactive | inactive | – | inactive | inactive | inactive | – | inactive | > 9.22 | inactive | 1.26 µM (active) | –
4 | N#Cc1cccc(-c2cncnc2NCc2ccccc2)c1 | > 11.4 | 1.22% | 5.01 µM (active) | 2.64% | -1.62 | > 46 | inactive | inactive | inactive | inactive | inactive | inactive | inactive | inactive | – | 1.26 µM (active) | – | 7.94 µM (active)
5 | COc1cccc(Cn2c(=O)cnc3cnc(OC)nc32)c1 | > 11.4 | 17.7% | 12.6 µM (active) | 20% | – | > 46 | inactive | inactive | inactive | inactive | inactive | inactive | inactive | inactive | > 9.22 | – | – | –
6 | CCNc1ncc2nc(-c3cc(F)cc(F)c3)c(=O)n(CCc3ccccc3)c2n1 | > 11.4 | 109% [activator] (active) | 25.1 µM (active) | 137% [activator] (active) | – | > 46 | inactive | inactive | inactive | inactive | inactive | inactive | 20 µM (active) | inactive | > 9.22 | – | 1 µM (active) | –
